High-throughput results from PubChem BioAssay.
A selection: hits, their analogues and other compounds. The true share with any hit is near 7.3%.
NPC1 prom act – qHTS Assay for NPC1 Promoter Activators. Huh7 NPC1 promoter luciferase reporter, 24 h. 320,000 compounds, 2.4% hits. AID 485313, 2010. Potency, µM (top dose mostly 9.22 µM), hits mostly activators; further: nearly all actives have a fitted effect of over 60% in size
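Cells: Huh7 expressing luciferase under the NPC1 promoter, 1500/well. Seeded 2 h, compound added, incubated 24 h at 37 °C. Luciferase reagent, 10 min ambient, then luminescence.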
uPA surface inh – qHTS for Inhibitors of Cell Surface uPA Generation | cell surface uPA generation assay, qHTS | Potency, µM (top dose mostly 38.3 µM), actives largely listed as inhibitors | 330,000 compounds, 0.31% hits | AID 540303, 2011; active means well fitted inhibition curve with a large enough effect; inconclusive means small, poorly fitted or top-dose-only effect; inactive means no such curve, though single readings can be large or run the other way; tested in mouse RAW 264.7 cells; further: nearly all actives have a fitted effect of over 55% in size
ELG1 genotox – qHTS screen for small molecules that induce genotoxicity in human embryonic kidney (HEK293T) cells expressing luciferase-tagged ELG1 | HEK293T ELG1-luciferase reporter, luminescence, 16 h | Potency, µM (doses to about 46 µM), hits mostly activators | 330,000 compounds, 1.3% hits | AID 504466, 2011; further: nearly all actives have a fitted effect of over 60% in size
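ELG1-luciferase HEK293T cells, 2,000/well; compound pinned in; 16 hr, 37 °C, 5% CO2; ONE-Glo, 30 min RT; luminescence on CCD imager.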
SMN2 splice enh – qHTS Assay for Enhancers of SMN2 Splice Variant Expression. HEK293 SMN2-luciferase splicing reporter, luminescence, 30-36 h. 210,000 compounds, 2.8% hits. Potency, µM (top dose mostly 46.1 µM), hits mostly activators; further: nearly all actives have a fitted effect of over 55% in size
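qHTS luciferase splicing reporter: luminescence rises when SMN2 exon 7 is included in transfected HEK293 cells. Compound exposure lasted 30-36 h at 37C, with 4.5 mM final sodium butyrate as control, followed by a ONE-Glo read.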
Rab9 promoter act – qHTS Assay for Rab9 Promoter Activators. Huh7 Rab9 promoter-luciferase reporter, luminescence, 24 h. Potency, µM (top dose mostly 9.22 µM), usual class: activators. 320,000 compounds, 2.8% hits. AID 485297, 2010; further: nearly all actives have a fitted effect of over 60% in size
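Luciferase signal after 10 min detection reagent at ambient indicates Rab9 promoter upregulation; stably transfected Huh7 cells were treated 24 h with compound in DMSO at 37 °C, 5% CO2.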
FLuc modulator – qHTS profiling assay for firefly luciferase inhibitor/activator using purifed enzyme and Km concentrations of substrates (counterscreen for miR-21 project). Luciferin 4-monooxygenase (Photinus pyralis), P08659. purified FLuc, Km substrates, luminescence inhibition. Potency, µM (highest dose often 57.5 µM), hits mostly inhibitors. 360,000 compounds, 6.9% hits. AID 588342, 2011; further: nearly all actives have a fitted effect of over 55% in size
Target sequence (P08659 whole entry, looked up): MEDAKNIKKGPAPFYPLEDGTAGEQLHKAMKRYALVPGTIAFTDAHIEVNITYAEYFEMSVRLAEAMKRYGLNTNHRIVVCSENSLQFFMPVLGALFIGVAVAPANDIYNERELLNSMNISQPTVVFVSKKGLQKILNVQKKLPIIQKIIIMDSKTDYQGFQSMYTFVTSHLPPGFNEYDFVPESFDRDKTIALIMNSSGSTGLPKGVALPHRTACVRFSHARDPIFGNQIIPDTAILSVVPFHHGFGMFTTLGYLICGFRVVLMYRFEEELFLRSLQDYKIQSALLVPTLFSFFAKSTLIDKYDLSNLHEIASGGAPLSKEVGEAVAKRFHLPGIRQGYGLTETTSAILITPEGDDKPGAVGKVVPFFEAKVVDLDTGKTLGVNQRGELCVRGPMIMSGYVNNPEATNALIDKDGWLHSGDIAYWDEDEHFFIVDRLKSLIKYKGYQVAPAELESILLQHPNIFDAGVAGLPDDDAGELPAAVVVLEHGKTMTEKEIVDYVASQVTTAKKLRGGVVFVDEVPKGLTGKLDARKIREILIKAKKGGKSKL
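Purified P. pyralis luciferase, 10 nM final, with Km-level 10 uM D-luciferin and 10 uM ATP in 50 mM Tris acetate pH 7.5, 10 mM Mg acetate, 0.01% Tween-20, 0.05% BSA; 6-point qHTS titration about 60 µM downward; luminescence read.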
A number is an active result; 0 = inactive; ? = inconclusive; - = no result given. Unless noted, the call rests on the fitted dose curve; in most records, active means well fitted curve in the direction sought with a large enough effect; inconclusive means small, poorly fitted or top-dose-only effect, or another doubt; inactive means no such curve, though single readings can be large; an effect the other way counts as inactive or inconclusive.

SMILES	NPC1 prom act	uPA surface inh	ELG1 genotox	SMN2 splice enh	Rab9 promoter act	FLuc modulator
Cc1ccc(SCc2nc(N)nc(Nc3ccccc3C)n2)cc1C	0	0	0	0	0	0
O=C(Nc1ccc2nc(-c3ccco3)c(-c3ccco3)nc2c1)N1CCCCCC1	0	0	0	0	0	21µM
CCOc1ccc(NC(=O)CN(c2ccc(OC)cc2)S(C)(=O)=O)cc1	?	0	16µM	0	0	21µM
CCOc1ccc(NC(=O)C2CCN(c3nnc(-n4c(C)ccc4C)s3)CC2)cc1	-	-	-	0	-	0
O=C(N/N=C/c1cn(-c2ccccc2)nc1-c1cccnc1)c1ccc(F)cc1	0	0	0	0	0	0
O=C(Nc1ccc(Cl)c(Cl)c1)c1ccc2c(c1)OCO2	0.79µM	0	4.6µM	-	0.56µM	1.5µM
COc1ccc(OC)c(-c2csc(NC(=O)c3ccc4c(c3)OCO4)n2)c1	0	-	0	?	0	4.8µM
Cc1cccn2cc(COc3cccc([N+](=O)[O-])c3)nc12	0	0	0	-	?	?
COc1ccc(C(=O)NC(=S)NC(C)C)cc1Br	0	0	0	0	0	?
O=C(CSc1nnc(NC(=O)c2ccc(F)cc2)s1)NCc1ccco1	1.6µM	0	?	-	3.5µM	1.9µM
COc1ccc(Nc2nc3ccccc3c3nnc(C)n23)cc1Cl	-	-	-	0	-	23.9µM
COc1ccc(-c2noc(-c3ccc(N4CCCCC4C)c([N+](=O)[O-])c3)n2)cc1OC (configuration not stated)	-	-	-	-	-	0
CCOC(=O)C1CCCN(C(=O)c2cc(-c3ccncc3)nc3ccccc23)C1 (configuration not stated)	0	0	0	-	0	0
CCCn1cc(NC(=O)c2cc(-c3ccccc3)on2)cn1	0	-	23µM	0	?	13µM
COc1ccc2[nH]c3c(C)c4ccncc4c(C)c3c2c1	0	1.8µM	0	-	0	0
Cn1ccnc1Sc1ccc(/C=N/NC(=O)c2ccccc2O)cc1[N+](=O)[O-]	0	0	0	0	0	5.4µM
COc1cc(C)cc2oc(=O)c(CC(=O)NCc3cccc(Cl)c3)c(C)c12	-	-	-	0	-	0
CSc1ccc(-c2nnn(Cc3ccc(Br)cc3)n2)cc1	0	0	?	0	0	?
COc1ccccc1C(=O)Nc1nnc(C)s1	?	-	13µM	0	?	17µM
CC1=CC(=O)C2=C(C)C[C@H](OC(=O)Cc3ccccc3)C3[C@H](OC(=O)[C@H]3C)C12 (some centres not stated)	-	-	-	0	-	-
CCOc1ccc(C(=O)NC(=S)Nc2cccnc2)cc1	?	0	0	?	2.8µM	?
O=C(Nc1c2c(nn1-c1ccc(Cl)cc1)CS(=O)(=O)C2)c1cccc(F)c1	-	-	-	-	-	0
c1ccc(-c2noc(COc3ccc4c(c3)OCO4)n2)cc1	4µM	0	9.2µM	14µM	2.8µM	2.1µM
Cc1ccc2cc3cc(C(=O)N4CCCCC4C)oc3nc2c1 (configuration not stated)	1.4µM	0	?	11µM	1.6µM	3µM
COC(=O)Nc1nc2ccc(C(=O)c3ccc(F)cc3)cc2[nH]1	0	-	-	-	0	0
SMILES	NPC1 prom act	uPA surface inh	ELG1 genotox	SMN2 splice enh	Rab9 promoter act	FLuc modulator
CCCc1cc(C(=O)NCCc2ccccc2)no1	2.2µM	0	10µM	13µM	2.2µM	21µM
N/C(=N\OC(=O)c1ccc(=O)n(Cc2ccc(Cl)cc2)c1)c1ccccn1	0	?	0	0	0	0
O=S(=O)(c1ccccc1)n1nc(-c2ccc(Cl)cc2)nc1NCc1ccccc1	-	-	-	0	-	0
COc1ccc(NC(=O)c2oc3ccccc3c2NC(=O)C2CCCCC2)c(OC)c1	-	-	-	0	-	0
Cc1nn(C)cc1/C=N/NC(=S)Nc1ccccc1	?	0	0	0	2µM	5.36µM
Cc1cccc(CNC(=O)CN2C(=O)CCCc3ccccc32)c1	-	-	-	-	-	0
O=C(Nc1onc2c1CCCC2)c1ccc(Cl)cc1	-	-	-	8.91µM	-	1.9µM
CCc1ccc(NC(=O)c2cc(-c3ccco3)on2)cc1	0	-	0	0	0	2.4µM
O=c1c2c([N+](=O)[O-])cc([N+](=O)[O-])cc2sn1Cc1ccccc1	0	0	0	-	0	9.5µM
O=C(Nc1ccc(Cl)cc1Cl)c1csc(-c2cccnc2)n1	2.8µM	0	0	-	?	?
COC(=O)C1(C(=O)OC)Cc2conc2[C@H]1c1ccccc1	-	-	-	0	-	-
Cc1cccc(N2CCN(C(=O)c3ccc(NC(=O)c4nsc5ccccc45)cc3)CC2C)c1 (configuration not stated)	-	-	-	-	-	4.8µM
CCc1cnc2c(c1SCc1cc(OC)cc(OC)c1)c(=O)n(C)c(=O)n2C	-	-	-	-	-	0
CCCn1c(-c2ccc(F)cc2)nc2c(N3CCN(CCC(=O)OCC)CC3)nc(C)nc21	-	-	-	0	-	-
C[C@@H]1CN([C@@H](C)CO)C(=O)c2cc(NC(=O)Nc3ccc(F)cc3)ccc2O[C@@H]1CN(C)Cc1ccc(Oc2ccccc2)cc1	-	?	0	-	-	-
Cn1c(SCc2ccccc2Cl)nc2c([nH]c3ccccc32)c1=O	-	-	-	-	-	0
O=C(NC(=S)Nc1cccc(Cl)c1N1CCCCC1)c1ccco1	0	-	0	0	0	0
Cc1ccc(NC(=S)N2CCCCC2)cc1C	0	0	0	-	0	24µM
CN(C)c1ccc(C(=O)N/N=C/c2ccccn2)cc1	2.82µM	0	?	-	2.51µM	13.5µM
Cc1ccc(N(C)C(=O)c2cc(S(=O)(=O)N3CCOCC3)cn2C)cc1	-	-	-	-	-	0
COc1ccc(-c2nc3c(c(SCC(=O)N4CCCCC4)n2)Cc2c(CO)cnc(C)c2O3)cc1	-	-	-	-	-	0
NNC(=O)c1cccc(COc2ccc(Br)cc2)c1	0.32µM	0	?	1µM	0.1µM	11µM
CC(=O)NCCC1CCCCN1C(=O)c1cc(COc2cc(C)ccc2C)on1 (configuration not stated)	3.55µM	0	16.4µM	-	2.24µM	16.9µM
Cc1ccc(C)c(OCC(=O)N/N=C\c2cccn2C)c1	0	0	0	0	0	0
O=C(CN1CCOCC1)Nc1nc(-c2ccccc2)cs1	0	0	0	-	0	0
SMILES	NPC1 prom act	uPA surface inh	ELG1 genotox	SMN2 splice enh	Rab9 promoter act	FLuc modulator
O=C(c1ccc(Cl)c(S(=O)(=O)N2CCOCC2)c1)N(Cc1ccco1)Cc1cccs1	0	1.1µM	0	-	0	0
COc1cc(/C=N/Nc2nncn2/N=C/c2ccc(O)c(OC)c2)ccc1O	?	0	0	25µM	?	0.38µM
COc1cc(NC(=O)CSc2nc(-c3ccccc3)no2)cc(OC)c1	-	-	-	-	-	0
CCOC(=O)c1cnc2cc(-c3ccc(Br)cc3)nn2c1C	?	0	?	-	2.8µM	?
COc1cc(C(=O)Nc2nc(-c3cccs3)cs2)cc(OC)c1OC	0	0	0	?	0	0
O=C(c1ccc2c(c1)N(Cc1cccc(Cl)c1)C(=O)c1ccccc1S2=O)N1CCC(Cc2ccccc2)CC1 (configuration not stated)	-	-	-	-	-	0
O=C1N/C(=C\c2ccc(O)cc2)C(=O)c2ccccc21	0	-	?	0	0	1.2µM
